Source: the supplement of paper PMC10981050
“And” between values parts separate entries of the source, which are not always exact repeats. Equal values may be shown once. Where a name gives a salt, the structure may show the parent alone.

How the values were obtained:
Assay in all cases: cell viability relative to vehicle control; higher = less cytotoxic
Details in all cases: 10 µM
K562 = test system: K562
How it was run: (§1)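 Mutant clones made by CRISPR editing and their isogenic wild-type counterparts, from four leukaemia lines, were exposed to a single 10 µM dose of each library compound for 48 h. The supernatant was then removed and CellTiter-Glo luminescence was read. Viability was reported as percent of the on-plate vehicle control.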

MARIMO = test system: MARIMO
How it was run: as §1

MOLM14 = test system: MOLM14
How it was run: as §1

OCI-AML2 = test system: OCI-AML2
How it was run: as §1

Compound | cell viability (K562; SRSF2 genotype: SRSF2 P95H/wt) | cell viability (K562; SRSF2 genotype: SRSF2 wt/wt) [%] | cell viability (MARIMO; SRSF2 genotype: SRSF2 P95H/wt) [%] | cell viability (MARIMO; SRSF2 genotype: SRSF2 wt/wt) [%] | cell viability (MOLM14; SRSF2 genotype: SRSF2 P95H/wt) [%] | cell viability (MOLM14; SRSF2 genotype: SRSF2 wt/wt) [%] | cell viability (OCI-AML2; SRSF2 genotype: P95H/wt) [%] | cell viability (OCI-AML2; SRSF2 genotype: wt/wt) [%]
C=CC(=O)Nc1cccc(Oc2nc(Nc3ccc(N4CCN(C)CC4)cc3)ncc2Cl)c1 | 19.3% and 33.1% | 34.2 | 29.4 | 18.8 | -0.04 | -0.03 | 0.39 | 5.07
CCCCCCOC(=O)c1cc(=O)c(O)c2c(O)c(O)c(OC)cc2c1 | 14.8% and 16.8% | 46.8 | 45.2 | 45.2 | 61.5 | 58.9 | 19.8 | 42.4
OCC1(O)COc2cc(O)ccc2-c2cc(O)c(O)cc2C1 (stereo unspecified) [Protosappanin B] | 93.9% and 95.9% | 95.7 | 100 | 97.1 | 102 | 96.2 | 97.3 | 99.5
C=CC(=O)N1CC/C(=C\c2ccc(F)c([N+](=O)[O-])c2)C(=O)/C(=C/c2ccc(F)c([N+](=O)[O-])c2)C1 | 2.41% and 0.35% | 0.44 | 0.25 | 0.39 | 0.29 | 0.29 | 0.26 | 0.35
O=C(c1cn(Cc2cncn2Cc2ccc(Br)cc2)cc1-c1cccc2ccccc12)N1CCOCC1 | 48.4% and 62.4% | 47.2 | 34.1 | 36.4 | 35.1 | 39.1 | 25.7 | 32.2
Cc1c(C)c2c(c(C)c1O)CCC(C)(CCCC(C)CCCC(C)CCCC(C)C)O2 (stereo unspecified) [Vitamin E] | 96.5% and 100% | 108 | 106 | 104 | 105 | 104 | 106 | 100
CCCCCCCCCCCCCCCC(=O)OC [Methyl palmitate] | 103% and 99.7% | 100 | 99 | 92.7 | 103 | 97.7 | 102 | 98.1
OC[C@H]1OC(O)[C@H](O)[C@@H](O)[C@H]1O (stereo partly drawn) [D-Galactose] | 101% and 103% | 98.2 | 103 | 105 | 103 | 103 | 105 | 108
CC(=O)O[C@]1(C(C)=O)CC[C@H]2[C@@H]3C=C(C)C4=CC(=O)CC[C@]4(C)[C@H]3CC[C@@]21C [Megestrol Acetate] | 90.8% and 87.5% | 86.6 | 56.5 | 46.6 | 84.8 | 87.6 | 61.8 | 73.1
CC1(C)OCCn2c1nc1c(N3CCOCC3)nc(-c3cnc(N)nc3)nc12 | 47.1% and 53.8% | 55 | 45.7 | 36 | 27.3 | 23.9 | 11.2 | 19.6
CC(C)(OCc1nn(Cc2ccccc2)c2ccccc12)C(=O)O [Bindarit] | 102% and 106% | 112 | 108 | 103 | 101 | 106 | 118 | 107
N#CC[C@H](C1CCCC1)n1cc(-c2ncnc3[nH]ccc23)cn1 | 87.3% and 90% | 97.7 | 78 | 91 | 68.8 | 82.6 | 60.7 | 57.9
Cc1cnc(-c2ccccc2C(C)C)nc1NCc1ccc(-n2ccnn2)cc1 | 76.7% and 83.9% | 74.5 | 91.1 | 89.7 | 94 | 88.5 | 93.2 | 90.2
Cc1cc(O)c2c(c1)C(=O)c1cc(O)cc(O)c1C2=O [Emodin] | 85.5% and 86.8% | 90.4 | 90.9 | 100 | 109 | 107 | 89.1 | 83.7
CCOC(=O)c1cc(O)c(O)c(O)c1 [Ethyl gallate] | 98.4% and 88.5% | 87.8 | 72.1 | 88.3 | 78.5 | 87.2 | 80.6 | 86.8
O=C1NC(=O)C(c2ccccc2)(c2ccccc2)N1 [Phenytoin (Lepitoin)] | 98.1% and 111% | 99.6 | 107 | 103 | 100 | 103 | 105 | 91.6
CC(C)(C)NC(=O)[C@H]1CC[C@H]2[C@@H]3CC[C@H]4NC(=O)C=C[C@]4(C)[C@H]3CC[C@]12C [Finasteride] | 103% and 99% | 97.5 | 94.3 | 105 | 101 | 102 | 99.7 | 106
CC(=O)O[C@H]1C[C@@H]2CC[C@@H]3[C@H](CC[C@@]4(C)[C@H]3C[C@H]([N+]3(C)CCCCC3)[C@@H]4OC(C)=O)[C@@]2(C)C[C@@H]1N1CCCCC1 [Vecuronium Bromide] | 101% and 109% | 109 | 105 | 103 | 99.8 | 101 | 111 | 109
CC(=O)O[C@H]1CC(=O)OC(C)(C)[C@@H]2CC(=O)[C@]3(C)[C@H](CC[C@@]4(C)[C@@H](c5ccoc5)OC(=O)[C@H]5O[C@]543)[C@@]12C [Nomilin] | 101% and 95.9% | 97.8 | 87.1 | 105 | 99.2 | 104 | 94.8 | 101
CC1(C)S[C@@H]2[C@H](NC(=O)[C@H](C(=O)O)c3ccsc3)C(=O)N2[C@H]1C(=O)O [Ticarcillin sodium] | 95.6% and 98.8% | 104 | 101 | 95.7 | 96.3 | 101 | 98.2 | 89.6
CCS(=O)(=O)Nc1ccc(Oc2ccc(F)cc2F)c(-c2cn(C)c(=O)c3[nH]ccc23)c1 [ABBV-075 (Mivebresib)] | 20.9% and 13.8% | 33.2 | 7.17 | 9.37 | 1.9 | 1.8 | 7.64 | 13.5

Compound | cell viability (K562; SRSF2 genotype: SRSF2 P95H/wt) | cell viability (K562; SRSF2 genotype: SRSF2 wt/wt) [%] | cell viability (MARIMO; SRSF2 genotype: SRSF2 P95H/wt) [%] | cell viability (MARIMO; SRSF2 genotype: SRSF2 wt/wt) [%] | cell viability (MOLM14; SRSF2 genotype: SRSF2 P95H/wt) [%] | cell viability (MOLM14; SRSF2 genotype: SRSF2 wt/wt) [%] | cell viability (OCI-AML2; SRSF2 genotype: P95H/wt) [%] | cell viability (OCI-AML2; SRSF2 genotype: wt/wt) [%]
O=C(Nc1cccc(Nc2ncc(Br)c(NCCc3cnc[nH]3)n2)c1)N1CCCC1 | 46.5% and 64.2% | 47.1 | 49.8 | 45.4 | 5.3 | 3.38 | 4.66 | 10.9
Cc1[nH]c(/C=C2\C(=O)Nc3ccc(S(=O)(=O)N(C)c4cccc(Cl)c4)cc32)c(C)c1C(=O)N1CCN(C)CC1 | 62.4% and 64.8% | 80.7 | 50.9 | 53.2 | 0.26 | 64.6 | 0.09 | 0.12
c1cc(CN2CCCNCCNCCCNCC2)ccc1CN1CCCNCCNCCCNCC1 [Plerixafor] | 93.9% and 99.1% | 99.1 | 96.2 | 100 | 94.8 | 94.7 | 103 | 96.9
O=C(NO)c1cnc(NC2(c3ccccc3)CC2)nc1 | 8.09% and 28.4% | 35.4 | 3.94 | 3.14 | 4.83 | 1.94 | 0.88 | 2.07
O=[N+]([O-])c1ccc2c(c1)S(=O)(=O)C=C2 [Stattic] | 8.02% and 0.43% | 0.74 | 0.14 | 0.16 | 0.12 | 0.25 | 0.06 | 0.06
O=C(NS(=O)(=O)c1ccc(Br)s1)c1ccc(Cl)cc1Cl | 92.9% and 102% | 103 | 97 | 98.4 | 61.8 | 83.3 | 73.9 | 87.6
C=C(C)[C@@H]1CC[C@]2(C=O)CC[C@]3(C)[C@H](CC[C@@H]4[C@@]5(C)CC[C@H](O)C(C)(C)[C@@H]5CC[C@]43C)[C@@H]12 [Betulinicaldehyde] | 101% and 97.2% | 102 | 95.1 | 94.2 | 103 | 98 | 94.5 | 92
CN1CCCC(n2nc(Cc3ccc(Cl)cc3)c3ccccc3c2=O)CC1 (stereo unspecified) [Azelastine hydrochloride (Astelin)] | 87% and 91% | 92.6 | 88.1 | 90.3 | 78.9 | 88.6 | 75.9 | 72.6
C=CC(=O)Nc1cc2c(Nc3ccc(F)c(Cl)c3)ncnc2cc1OCCCN1CCOCC1 [CI-1033 (Canertinib)] | 66.7% and 78.1% | 61.7 | 52 | 61.5 | 12.8 | 15.9 | 27.6 | 31.4
CC1=C(/C=C/C(C)=C/C=C/C(C)=C/C(=O)O)C(C)(C)CCC1 [All-trans Retinoic Acid (Tretinoin)] | 88.7% and 90.3% | 93 | 68.7 | 73.6 | 54.2 | 75.3 | 11.3 | 37.4
COc1cc(O)c(C(=O)Nc2nc(C(=O)NCCN(C(C)C)C(C)C)cs2)cc1OC [Acotiamide hydrochloride] | 93.4% and 91.4% | 103 | 98 | 98.8 | 97 | 98.8 | 97.1 | 98.7
CCN(CC)CCOC(=O)c1ccc(N)cc1Cl [Chloroprocaine HCl] | 95.2% and 93.5% | 97.1 | 103 | 115 | 98 | 99.3 | 90.7 | 113
O=C(O)c1cc(=O)[nH]c(=O)[nH]1 [Orotic acid (6-Carboxyuracil)] | 104% and 95.1% | 96.6 | 91.1 | 101 | 95.3 | 95.2 | 95.2 | 96.5
CC1(C)S[C@@H]2[C@H](NC(=O)[C@H](N)c3ccccc3)C(=O)N2[C@H]1C(=O)O [Ampicillin sodium] | 99% and 108% | 102 | 109 | 109 | 102 | 107 | 109 | 95.7
O=C1C2=C(CCN(Cc3ccccc3)C2)N2CCN=C2N1Cc1ccc(C(F)(F)F)cc1 | 39% and 40.3% | 34 | 43 | 36.9 | 31.1 | 34.1 | 22.3 | 22.3
CC(C)Oc1ccc(C(=O)N[C@H](CNC(=O)CN(C)C)Cc2ccc(-c3cn4cccc([C@H](C)O)c4n3)cc2)cc1Cl | 20.3% and 30.1% | 36.2 | 34.6 | 26.3 | 9.14 | 1.72 | 12.4 | 14.5
CCc1ccc(CCOc2ccc(CC3SC(=O)NC3=O)cc2)nc1 (stereo unspecified) [Pioglitazone hydrochloride (Actos)] | 100% and 97% | 93.4 | 104 | 102 | 96.4 | 100 | 95.7 | 93.5
Cc1onc(-c2ccccc2)c1-c1ccc(S(N)(=O)=O)cc1 [Valdecoxib] | 97.6% and 94.6% | 95.6 | 96.4 | 97.6 | 90.6 | 95.4 | 81.8 | 88.5
COc1ccc2cc3[n+](cc2c1OC)CCc1cc2c(cc1-3)OCO2 [Berberine Sulfate] | 62.4% and 69.2% | 72.4 | 66.7 | 59.5 | 71 | 75.3 | 49.8 | 46.2
c1ccc(CNc2nc(NCc3ccccc3)c3ccccc3n2)cc1 | 17.4% and 10.9% | 12.4 | 0.92 | 11 | 0.16 | 0.16 | 0.21 | 0.19
Oc1ccc2ccccc2c1SSc1c(O)ccc2ccccc12 | 62.1% and 81.6% | 83.9 | 32.7 | 29.7 | 18.9 | 29.6 | 31.8 | 31.2
